# Source: ChEMBL document CHEMBL4888484, “Replenishing the malaria drug discovery pipeline: Screening and hit evaluation of the MMV Hit Generation Library 1 (HGL1) against asexual blood stage Plasmodium falciparum ,using a nano luciferase reporter read-out” (2022)
# Values joined by “and” are separate entries in the source; they are usually repeats but may differ in a detail not shown here. Identical values can stand only once. Hit rate of the full screen: of about 4,800 compounds, about 420 (8.8%) showed an effect of 50% or more. The entries come from a sample that favours strong results as a whole.
# Tested on: Plasmodium falciparum
# Assay: Confirmatory screen in NF54 nanoGlo assay, in single point, at 2uM, 72h
# Format: functional, Erythrocyte
# Details: timepoint 72 hour
SMILES,% Inhibition [%],% Inhibition (2 µM)
CCN1C(=O)C[C@H](C(=O)Nc2cnc3ccccc3c2)[C@H]1c1nccn1CC,2,
COc1cccc(-c2ccc(=O)n(CCC(=O)N3CCN(Cc4ccc5c(c4)OCO5)CC3)n2)c1,1,
CCOc1cc(-c2cc(-c3ccccc3O)nc3ccc4ccccc4c23)cc(Br)c1O,91,
O=S(=O)(Nc1nncs1)c1cccs1,-10,
Cn1c(-c2ccc(Cl)c(Cl)c2)c[n+](CC(=O)c2ccc(-c3ccccc3)cc2)c1N,6,
C1=CCC(c2nc(-c3cnccn3)no2)C1,-6,
Cc1cc(N2C[C@H]3CC[C@@H](C2)[C@H]3N(C)C)nc(Nc2cccc(O)c2)n1,44,
Cc1c(NC(=O)CCc2ccsc2)nnn1Cc1ccccc1F,-10,
CC[C@H]1Cn2c(C(=O)NCc3ccc(C)o3)cc3cccc(c32)O1,-11,
Cc1cc(=O)[nH]c(-n2nc(C3CC3)cc2NC(=O)C(c2ccccc2)c2ccccc2)n1,91,
Cc1ccc(C2=C[C@@H](c3ccc(Cl)cc3)n3nc(NC(=O)c4ccccc4)nc3N2)cc1,94,
CC1CCN(C[C@@H](O)CNc2nnc(C(F)(F)F)s2)CC1,-10,
O=C(NC(Cn1ccccc1=O)c1ccccc1)C1CCOC1 (stereo not drawn),2,
O=S(=O)(c1ccc(Cl)cc1)N1CCC(c2cc(-c3cccc(C(F)(F)F)c3)[nH]n2)CC1,-1,
COc1cccc(-c2nn(-c3nc(-c4ccccc4)cc(C(F)(F)F)n3)c(-c3cccc(OC)c3)c2Cl)c1,54,
c1csc(-c2noc(Cc3c[nH]c4ccccc34)n2)c1,21,
O=C(NCCN1CCCCC1)c1n[nH]c2c1CCc1ccccc1-2,1,
N#CC1CCC(Nc2cnn(-c3ccncc3)c2)CC1 (stereo not drawn),5,
COc1ccc(C2=CN(CC(=O)c3ccc(Cl)cc3)C3=CCCCCN23)cc1,47,
COc1ccc(-n2nc(C)c3c2NC(=O)C[C@@H]3c2ccc3c(c2)OCO3)cc1,-5,
Cc1cccc(NC(=O)C(=O)N(C)[C@H]2CCCc3c2cnn3C)c1F,-17,
CC(C)[C@H](OC(=O)n1ccnc1)C(=O)OC(C)(C)C,-10,
O=c1cc2c(nn1Cc1cccc(Cl)c1)-c1ccccc1CC2,-6,
Cc1ccc(CN2CCN(C[C@@H](O)Cn3c4ccccc4n4c(=O)cc(C)c(C#N)c34)CC2)c(C)c1,89,
COc1cc(C(=O)Nc2ccc3sc(NC(=O)c4cc(OC)c(OC)c(OC)c4)nc3n2)cc(OC)c1OC,56,

SMILES,% Inhibition [%],% Inhibition (2 µM)
Fc1ccc(COc2cccc(CNCCN3CCOCC3)c2)cc1,-8,
O=C(Cc1ccc(F)cc1F)N1CCc2[nH]nc(C(=O)N3CCN(c4ccccc4)CC3)c2C1,3,
Fc1ccccc1N1CCN(c2c3c(nc4nc(Cc5ccc(Cl)cc5)nn24)CCCC3)CC1,-11,
COC[C@@H]1CCCN1c1ccc2c(c1)CNCC(=O)N1CC[C@@H](CC(=O)NCCN3CCOCC3)[C@@H](/C=C/CO2)C1,-13,
COc1ccc(CCNc2oc(-c3cccnc3)nc2C#N)cc1OC,31,
Brc1cncnc1NC1CC1,2,
CN1CCC(N2CCC(CN(Cc3ccncc3)Cc3c(F)cccc3Cl)CC2)CC1,23,
O=C1N[C@H]2C[C@@H](C(=O)NC[C@H]3O[C@H](CCOc4cc(-c5ccccc5)ccc41)CC[C@@H]3O)N(Cc1ccc(Cl)c(F)c1)C2,-1,
COc1ccccc1N1CCN(c2nc(Nc3ccc(F)cc3)c3nc[nH]c3n2)CC1,-18,
Oc1ccccc1CCN[C@H]1CCc2ccc(F)cc21,98,
Cc1ccccc1Cn1cnc2c1c(=O)n(C1CCCCC1)c(=O)n2-c1ccccc1Cl,78,
O=C(Nc1ccccc1-c1nnc[nH]1)c1ccc(F)c(Cl)c1,-3,
CCn1cc(-c2cc(C(F)(F)F)nc(N3CCCC3)n2)cn1,4,
CCc1ccc([C@H]2NCCc3[nH]cnc32)nc1,29,
Cc1nc(N2CCC(C)CC2)ncc1-c1cc(=O)[nH]c(Nc2ccccc2)n1,-16,
COc1cc(NC(=O)N[C@@H](C)C(=O)N2CCc3ccccc32)cc(OC)c1,4,
CN1CCN(Cc2cc3cc4c(cc3nc2-c2ccc(Cl)cc2)OCO4)CC1=O,53,
COc1ccc(C(=O)CN2C=CCC=C2c2nc(-c3ccc(Cl)cc3)cs2)cc1,72,
Cc1ccc(-c2cc(C(=O)Nc3nnc(C(C)C)s3)no2)cc1F,39,
N#Cc1ccc(N2CCN3C(=O)NCC3C2)nc1N1CCN2C(=O)NCC2C1 (stereo not drawn),-12,
CN(CC(C)(CO)CO)C(=O)c1coc2ccccc12,-3,
COc1ccc(F)c(NC(=O)N(CCO)C(C)C)c1,5,
O=C(Cn1c(=O)n(-c2cc(F)cc(F)c2)c(=O)c2sccc21)NCc1ccc2c(c1)OCO2,-9,
O=C(CCc1ccc(Cl)c(C(F)(F)F)c1)N1CC[C@H](N2CCc3ccccc3C2)C1,52,
Cc1ccc([C@@H]2c3cccn3CCCN2Cc2cccs2)cc1C,10,

SMILES,% Inhibition [%],% Inhibition (2 µM)
Cc1ccc(C(=O)Nc2noc(-c3ccc(C)cc3)c2-c2ccccc2Cl)cc1,-11,
OC1CCC(Nc2cncc(-n3cccn3)n2)CC1 (stereo not drawn),-2,
O=C1CCC(=O)N1c1cnn(Cc2ccccc2)c1,1,
COc1cccc(C2C(NC(=O)c3ccoc3)CCN2C2CC2)c1 (stereo not drawn),-10,
c1ccc(-c2cn[nH]c2N2CCNCC2)cc1,-7,
Cc1c(C)n(C[C@@H](O)CNC2CCCC2)c2c(Cl)cccc12,-1,
C=CCN1CCN(c2nccn3nc(-c4ccc(Cl)cc4)cc23)CC1,-3,
COc1cccc(-c2nc(C)c(C(=O)Nc3n[nH]c(CC(C)C)n3)s2)c1,,78% and 70%
CCC1(CC)CN(C(=O)c2ccn(C)c(=O)c2)c2ccccc21,2,
Cc1ccc(NC(=O)Nc2cccc(-c3ccc(N4CCN(C)CC4)nn3)c2)cc1C,10,
Cc1cc(S(=O)(=O)NC(=O)CCC(C)C)c(C)o1,-7,
Cc1cc(C)c2nc(C)cc(Nc3ccc(O)cc3)c2c1,87,
O=C(Nc1cccc2cccnc12)N1CCOCC1CC(O)c1cccs1 (stereo not drawn),0,
COC(=O)c1cc(Cl)c(Cl)cc1N,-6,
COCc1nncn1C1CN(C(=O)Cc2cc(OC)cc(OC)c2)C1,-16,
CC(C)(C)OC(=O)N1C[C@@H](O)CC1=O,-11,
O=C(Nc1cc(-c2onc3c2CCCC3)cc(C(F)(F)F)c1)c1cncc(Br)c1,95,
Cc1nc(-c2ccc(NCc3cc4ccccc4o3)nc2)[nH]c(=O)c1C,-10,
CCn1nccc1CNc1cc(Cl)cc2c1OCC2,-8,
COc1ccc(NC(=O)CN2N=C(C(=O)Nc3ccccc3)CCC2=O)cc1,-15,
CNC(=O)[C@@H](NC(=O)CNC(=O)c1ccc(Cl)cc1)C(C)(C)C,-11,
CCNc1nc(C)cc(Nc2ccc(NS(=O)(=O)c3c(C)noc3C)cc2)n1,92,
COc1cccc(-c2cc(C(=O)N3CCCN(C(=O)c4cc(-c5cccc(OC)c5)nc5ccccc45)CC3)c3ccccc3n2)c1,-1,
Cn1c(CCNC(=O)CCc2cccnc2)nc2cc(Cl)ccc21,-3,
c1ccc2oc(N3CCCCCCC3)nc2c1,-5,

SMILES,% Inhibition [%],% Inhibition (2 µM)
O=C(c1ccccc1)c1c[nH]c2c(F)cc(F)cc2c1=O,-5,
O=C(N1CCCN(c2nc3ccccc3nc2-c2ccccc2)CC1)C(Cl)(Cl)Cl,46,
CN(c1nc2c(cnn2C)c(=O)[nH]1)C1CCCC1c1ccc(C(F)(F)F)cc1 (stereo not drawn),6,
Fc1ccccc1N1CCN(C2CCN(Cc3c[nH]c4ccccc34)CC2)CC1,4,
O=C(c1[nH]nc(C2CC2)c1Br)N1CCC12CCC2,-8,
CCOC(=O)c1cn(CC)c2cc(NC3CCCCC3)c(F)cc2c1=O,78,
Cc1cccc(-c2nc3nc(C)c(CC(=O)N4CCCCC4)c(C)n3n2)c1,1,
Cc1nnc([C@@H]2COCCN2Cc2csc(C)c2)o1,0,
CCOC(=O)c1cc(-c2ccccc2)n(NC(=O)COc2ccc(Cl)cc2)c1C,-11,
Cc1ccc(S(=O)(=O)Nc2c(S(=O)(=O)c3ccccc3)c3nc4ccccc4nc3n2CCc2ccccc2)cc1,97,
Cc1cc(S(=O)(=O)NC(=O)c2ccnc(C3CCCC3)n2)c(C)s1,-2,
CNC[C@H]1CCCN1C(=O)c1ccc(-c2noc(C(F)(F)F)n2)cc1,29,
COC1CCCCC1NC(=O)c1ccc(-c2noc(C(F)(F)F)n2)cc1 (stereo not drawn),-1,
Cc1nc(COc2nc(C(C)(C)C)no2)cs1,-10,
Cc1nn(-c2nc3ccccc3[nH]2)c(O)c1CCC(C)C,68,
CN(C)c1noc(CN2CCc3ccc(F)cc3C2)n1,25,
O=C1c2ccccc2[C@@H](Nc2ccc3c(c2)OCCO3)N1c1ccccn1,-17,
Cn1c(-c2ccc(Br)cc2)cn2cc(-c3ccc(Cl)cc3)nc12,-5,
COc1ccc(N2CCN(c3nccn4nc(-c5ccc(OC)c(OC)c5)cc34)CC2)cc1,-10,
COc1ccc(C(=O)C[n+]2nc(CNc3ccc(Br)cc3)n3c2CCCCC3)cc1,84,
O=C(Nc1ccncc1)c1nc(N2CCCC2)ncc1Br,-5,
CC(C)(C)CC(=O)NC[C@H]1OC[C@@H](NC2CCCC2)[C@@H]1O,3,
COC(=O)C1NS(=O)(=O)c2ccc(Cl)cc2C1(O)c1ccccc1F (stereo not drawn),-5,
